This passage reports z-score results from PubChem BioAssay AID1628 (Sanford-Burnham Center for Chemical Genomics, 2009).

Among all 190,000 compounds or so, about 930 (0.49%) were called active.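 How the source made its calls: active means z-score of insulin promoter reporter brightness in nuclei below -3 at 5 µM, with at least 500 cells counted; inconclusive means wells with under 500 cells, flagged as toxic or sparse; inactive means the rest.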 This is one part of the list. Entries with a potency or affinity are not part of this list.

The assay can be described thus: insulin promoter down-regulators in MIN6 cells, imaging, high-content screening, mouse beta cells (AID 1628). Particulars: MIN6 insulin promoter GFP reporter, at 5 µM, stronger effect = lower value.
In the case of `CC(/C=N/NC(=O)c1ccncc1)=C\c1ccc(C(C)C)cc1`, the z-score is 3.19 (inactive).

Turning to `Cc1ccc2nc(/C(C#N)=C\c3ccc(N4CCOCC4)o3)[nH]c2c1`, the z-score was 15.9 (inactive).

For `CS(=O)(=O)N(CCc1ccccc1)CC(=O)N1CCN(Cc2ccccc2)CC1`, the z-score was 0.33 (inactive).

In the case of `Cn1nc(CC(=O)Nc2cccc3ncccc23)c2ccccc2c1=O`, the z-score is -4.57 (active).

For the compound `N#Cc1c(-c2ccco2)cc(C2CC2)nc1SCC(=O)c1ccccc1`, the z-score was 5.22 (inactive).

As for `N#C/C(=C/c1ccc(N2CCCCC2)o1)C(=O)Nc1ccc(Cl)cc1`, the z-score was 17.2 (inactive).

Turning to `CCN(CC)c1ccc2cc(C#N)c(=O)oc2c1`, the z-score was 4.24 (inactive).

In the case of `N#C/C(=C/c1ccc(N2CCCCCC2)o1)c1ccc(Cl)cc1`, the z-score is 16.2 (inactive).

In the case of `COc1ccc(Cl)cc1NC(=O)C1(c2cccs2)CCOCC1`, the z-score was 3.78 (inactive).

As to `CCn1c(SCC(=O)Nc2cc(C)on2)nc2c(c1=O)SC(C)C2` (centres undefined), the z-score is -3.41 (active).

`O=C(CNC(=O)c1ccco1)OCC(=O)c1ccccc1`: the z-score is 4.35 (inactive).

In the case of `COc1cc(C(=O)Oc2ccccc2/C=N/NC(=O)c2ccc(C)c(Cl)c2)cc(OC)c1OC`, the z-score was -5.2 (active).

On to `CC1CCC(C(C)C)C(OC(=O)C[n+]2cc(-c3ccc(Cl)cc3)n3c2CCCCC3)C1` (centres undefined), for which the z-score is -4.3 (active).

As for `C/C(=N\NC(=O)c1cc(-c2cccs2)nc2ccccc12)c1ccccn1`, the z-score is -6.25 (active).

Turning to `CC(C)CCNC(=S)Nc1ccc([N+](=O)[O-])cc1`, the z-score was -5.03 (active).

As to `O=c1[nH]c(CN2CCN(Cc3ccc4c(c3)OCO4)CC2)nc2sc3c(c12)CCC3`, the z-score was 3.55 (inactive).

`O=[N+]([O-])c1cc(S(=O)(=O)/N=C(/c2ccccc2)N2CCOCC2)ccc1Cl`: the z-score is 1.77 (inactive).

On to `CCC(=O)Oc1ccc(C(=O)Nc2c[nH]c(=O)[nH]c2=O)cc1`, for which the z-score was -5 (active).

With `CCOc1ccccc1OCCCCCc1c(C)n[nH]c1C`, the z-score is -3.04 (active).

As for `N#C/C(=C/c1ccc(N2CCOCC2)o1)c1ccc(Br)cc1`, the z-score was 10 (inactive).

On to `COc1ccc(C(NC(C)=O)c2ccc3cccnc3c2O)c(OC)c1` (centres undefined), for which the z-score was -5.39 (active).

With `Cc1nc2ncnn2c(N2CCCC(C(=O)Nc3ccc4c(c3)CCC4)C2)c1C` (centres undefined), the z-score was -5.29 (active).

Regarding `COc1ccc(/C(O)=C/c2nc3ccc(C(=O)NCCc4cccc(C)c4)cc3[nH]c2=O)cc1OC`, the z-score is 4.75 (inactive).

As to `Cc1nc2ccccn2c1P(=O)(N1CCCCC1)N1CCCCC1`, the z-score was 0.76 (inactive).

In the case of `CC(C)(C)NC(=O)/C=C/c1ccc(C(F)(F)F)cc1`, the z-score was -3.15 (active).

For `CC(C)(C)C1CCc2c(sc(N)c2C(N)=O)C1` (centres undefined), the z-score is -5.29 (active).

For the compound `CC(Cc1c[nH]c2ccccc12)C(=O)O` (centres undefined), the z-score is 0 (inactive).

Take `CCn1cc(C(=O)O)c(=O)c2cc(F)c(N3CCN(C)CC3)cc21`: the z-score is -0.61 (inactive).

On to `Cc1cccc(NC(=O)CCNS(=O)(=O)c2cccc3nonc23)c1`, for which the z-score was 0.73 (inactive).

Turning to `CC(=O)Nc1sc(/C(C#N)=C\c2cccc(Cl)c2)nc1-c1ccc(C)cc1`, the z-score was 15.6 (inactive).

Consider `O=C(CN(C1CCCCC1)S(=O)(=O)c1ccccc1)NCc1ccco1`, for which the z-score was 0.65 (inactive).

Regarding `CCOC(=O)N1CCN(C(=O)CSc2ccc3nnc(CCNC(=O)c4ccc(OC)cc4)n3n2)CC1`, the z-score was 3.73 (inactive).

Turning to `CCN(CC)c1ccc(NC(=O)C2CC3CCC2C3)cc1` (centres undefined), the z-score is -2.14 (inactive).

As for `C=CCN1C=CC(=CC=C(C#N)C#N)C=C1`, the z-score is 3.27 (inactive).

As to `CC(C)Cn1cc(C(=O)NC2CCN(Cc3ccccc3)CC2)c2c3ccccc3n(C)c2c1=O`, the z-score was -3.06 (active).

For `CN1CC=C2C(C#N)=C(N)C(C#N)(C#N)[C@H](c3cccs3)[C@H]2C1`, the z-score was 10.3 (inactive).

With `Cc1ccc(S(=O)(=O)c2nc(-c3cccs3)oc2NCCCN(C)C)cc1`, the z-score is -5.47 (active).

As to `COC(=O)c1c(NC(=O)CN2CCN(Cc3ccc4c(c3)OCO4)CC2)sc(C)c1C`, the z-score is -5.05 (active).

Turning to `O=C(C1CCC1)N1CCc2cc(S(=O)(=O)NCc3cccnc3)ccc21`, the z-score was -3.56 (active).

With `CCN(CC)c1ccc2cc(C(=O)Nc3ccccn3)c(=O)oc2c1`, the z-score is 6.12 (inactive).

As to `CCOC(=O)CC1C(=O)NCCN1c1nc2ccc(C)cn2c(=O)c1/C=C1\SC(=S)N(C(C)CC)C1=O` (centres undefined), the z-score is 15.3 (inactive).

For `N#C/C(=C/c1ccc(N2CCCCC2)o1)C(=O)Nc1ccc2ccccc2c1`, the z-score was 12.9 (inactive).

As to `Cc1cc(C2C(C#N)=C(N)Oc3n[nH]c(C)c32)c(C)s1` (centres undefined), the z-score was 3.37 (inactive).

As to `COCCNC(=S)N/N=C/c1ccc(-c2ccc([N+](=O)[O-])cc2)o1`, the z-score was 5.22 (inactive).

As for `C(=N\Nc1nc(-c2ccccn2)nc2ccccc12)/c1ccccc1`, the z-score was -3.55 (active).

With `CCN1CC=C2C(C#N)=C(N)C(C#N)(C#N)C(c3cc(Cl)ccc3Cl)C2C1` (centres undefined), the z-score is 15.3 (inactive).

For `CCOc1ccc(C2C(C#N)=C(N)SC(N)=C2C#N)c(OCC)c1`, the z-score is -3.06 (active).

Consider `CCOc1ccc(NC(=O)N2CCCC2C(=O)NCC2CCCO2)cc1` (centres undefined), for which the z-score is -3.14 (active).

Consider `CCN1/C(=C/C=C/c2oc3ccc4ccccc4c3[n+]2CC)Oc2ccc3ccccc3c21`, for which the z-score was 17 (inactive).

As to `CCOCCCNc1nc2c(C)cccn2c(=O)c1/C=C1\SC(=S)N(CC(C)C)C1=O`, the z-score was 4.38 (inactive).

Take `CCOc1ccc(-n2c(O)c(/C=N/Nc3nnc(C)c(=O)[nH]3)c3ccccc3c2=O)cc1`: the z-score was -5.62 (active).

Regarding `CCN(CC)S(=O)(=O)c1ccc2[nH]cc(C(=O)NCCC3=CCCCC3)c(=O)c2c1`, the z-score is -6.41 (active).

Turning to `Cc1cccc(-c2ncc(CN3CCCC(CO)(Cc4ccccc4C)C3)cn2)c1` (centres undefined), the z-score is 3.13 (inactive).

As to `COc1ccccc1-n1c(N)cc(=O)nc1SCC(=O)Nc1cc(C)on1`, the z-score was 2.37 (inactive).

For `CCC(=O)Nc1ccc2c(c1)ncn2-c1ccccc1`, the z-score is 4.96 (inactive).

Consider `Nc1c(C(=O)O)sc2nc(-c3ccccc3)cc(-c3ccccc3)c12`, for which the z-score was 4.64 (inactive).

Turning to `O=C(Nc1ccccc1)N1CCSc2ccccc21`, the z-score was -3.05 (active).

In the case of `CCCCn1nnnc1SCC(=O)Nc1cccc(C)n1`, the z-score is -4.7 (active).

For the compound `O=C(NCC1CCCO1)C1CCN(S(=O)(=O)N2CCCC2)CC1` (centres undefined), the z-score was 3.58 (inactive).

In the case of `Oc1ccc(/C=N/Nc2ccnc3cc(Cl)ccc23)c(O)c1`, the z-score was 5.11 (inactive).

Consider `CCCCNC(=O)C1CC(=O)N(C2CCCCC2)C1` (centres undefined), for which the z-score was 3.02 (inactive).

`O=C1/C(=C/c2ccc(N3CCCC3)cc2)NC(=S)N1C1CC1`: the z-score was 12.6 (inactive).

Turning to `C#CCOCCOCCOCCNc1nc(N2CCN(C(=O)[C@H](CCCCN)n3cc(CCCC)nn3)CC2)nc(N2CCN(C(=O)[C@H](CCCCN)n3cc(CCCC)nn3)CC2)n1`, the z-score is -4.64 (active).

As to `Cc1ccc(-c2cc(N)n(-c3ccccc3)n2)cc1`, the z-score was 5.28 (inactive).

Take `CCCCn1c(SCc2ncc(-c3ccccc3)o2)nc2cc(S(N)(=O)=O)ccc21`: the z-score was -5.03 (active).

As for `Cc1cc(Nc2nn(C)c(N)c2C#N)ccc1F`, the z-score is 6.01 (inactive).

For the compound `CC(=Nc1ccc(C)cc1C)c1sc2ccccc2c1O`, the z-score is 3.96 (inactive).

Consider `COc1cc(OC)cc(C(=O)Nc2cccc(C(C)=O)c2)c1`, for which the z-score was 3.53 (inactive).

For the compound `Cc1nn(-c2ccccc2)c(C)c1NC(=O)CCl`, the z-score was 3.88 (inactive).

`O=C1c2cccc3c(N4CCCCC4)ccc(c23)C(=O)N1c1ccccc1O`: the z-score is 4.51 (inactive).

`O=C(NCc1ccccn1)C(=O)NCC(c1ccco1)N1CCN(c2ccc(F)cc2)CC1` (centres undefined): the z-score is 1.32 (inactive).

As for `CCN1/C(=C\C=C(C(C)=O)C(C)=O)Sc2ccccc21`, the z-score is 7.73 (inactive).

Consider `Cc1cc(C(=O)CSc2nnnn2-c2ccccc2)c(C)n1CC1CCCO1` (centres undefined), for which the z-score was -1.4 (inactive).

`CCCN1C(=O)c2ccccc2NC1c1ccc(C)cc1` (centres undefined): the z-score was 2.64 (inactive).

In the case of `O=C1/C(=C/c2c[nH]c3ccccc23)CCC/C1=C\c1c[nH]c2ccccc12`, the z-score was 4.59 (inactive).

`COc1cccc(NC(=O)Cn2c(SCC(=O)N3CCOCC3)nc3ccccc32)c1`: the z-score was -4.09 (active).

Regarding `S=C(Nc1ccccc1Cl)N(CCCN1CCOCC1)Cc1ccco1`, the z-score was -4.9 (active).

Take `Cc1nc2ccccc2n1CC(=O)NCc1ccccc1`: the z-score is -3.91 (active).

For `Cc1nc(CN(C)C(=O)c2cc(COc3ccc4ncccc4c3)on2)cs1`, the z-score is -5.59 (active).

In the case of `COc1ccc(CCNc2ncnc3[nH]ncc23)cc1OC`, the z-score was -7.54 (active).

Turning to `O=c1oc2cc(O)ccc2cc1-c1nc2c(s1)CCc1ccccc1-2`, the z-score was 13.6 (inactive).

With `O=C(O)CCCN=Cc1c(O)c2ccccc2oc1=O`, the z-score was 2.46 (inactive).

As to `COCCN(CCOC)Cc1cc(=O)oc2cc3c(cc12)CCC3`, the z-score was 3.14 (inactive).

Turning to `CC1CC(C)(C)Nc2ccc(N=O)cc21` (centres undefined), the z-score is 4.12 (inactive).

In the case of `CCC(CC)COC(=O)C(C#N)c1nc2ccccc2nc1N1CCN(CC)CC1` (centres undefined), the z-score is -3.84 (active).

Regarding `CC1(C)CCc2c([nH]c3ccccc3c2=O)O1`, the z-score was 0.3 (inactive).

In the case of `CCCCN(CC)S(=O)(=O)c1ccc(C(=O)N(CCCN(C)C)c2nc3cc(C)cc(C)c3s2)cc1`, the z-score was -3.82 (active).

Turning to `COCc1cc(C)nc(Nc2ccccc2C)c1C#N`, the z-score was 3.32 (inactive).

For the compound `Cc1cc2nc(C3CCN(Cc4nnnn4Cc4cccs4)CC3)[nH]c2cc1C`, the z-score is -3.92 (active).

Consider `CCOC(=O)c1nn(-c2ccc(Cl)cc2Cl)c(=N)c(C#N)c1C`, for which the z-score is 10.8 (inactive).

With `CCOC(=O)N1CCN(/C=C(\C#N)c2nc3ccccc3s2)CC1`, the z-score is 3.47 (inactive).

For the compound `CC(C)NC(=O)/C(C#N)=C\c1ccc(N(C)C)o1`, the z-score was 11.5 (inactive).

Regarding `CN(C)C=Nc1ccc2nn(-c3ccccc3)nc2c1`, the z-score is 3.14 (inactive).

In the case of `CN1CCN(C(=O)/C(=C\c2cccs2)NC(=O)c2ccco2)CC1`, the z-score was -6.33 (active).

As for `CN1CCN(c2ccccc2NC(=O)c2ccc(N3CCCC3)c([N+](=O)[O-])c2)CC1`, the z-score is -3.01 (active).

As for `N#Cc1c(NC(=O)CCCN2C(=O)c3ccccc3C2=O)oc(-c2ccccc2)c1-c1ccccc1`, the z-score was -0.48 (inactive).

With `CN(C)C(=O)CN(c1ccc2c(c1)OCO2)S(C)(=O)=O`, the z-score is 3.6 (inactive).

As for `CN1CCS/C1=C/C=C1/SC(=S)N(Cc2ccccc2)C1=O`, the z-score was 12.1 (inactive).

For the compound `O=c1c(N2CCOCC2)c(N2CCOCC2)c1=O`, the z-score is 3.02 (inactive).
